Screening results deposited in PubChem by several laboratories.
Anthrax LF inh2: Bacillus anthracis LF protease inhibitors, primary screen, biochemical, multiplex microsphere, MLPCN library; Lethal factor (Bacillus anthracis), P15917; multiplex microsphere protease cleavage assay; inhibition, % at 10 µM; 360,000 compounds, 0.12% hits; AID 588501, 2011; note: plate controls were buffer without enzyme for full effect and enzyme alone for no effect
Target sequence (P15917 whole entry, looked up): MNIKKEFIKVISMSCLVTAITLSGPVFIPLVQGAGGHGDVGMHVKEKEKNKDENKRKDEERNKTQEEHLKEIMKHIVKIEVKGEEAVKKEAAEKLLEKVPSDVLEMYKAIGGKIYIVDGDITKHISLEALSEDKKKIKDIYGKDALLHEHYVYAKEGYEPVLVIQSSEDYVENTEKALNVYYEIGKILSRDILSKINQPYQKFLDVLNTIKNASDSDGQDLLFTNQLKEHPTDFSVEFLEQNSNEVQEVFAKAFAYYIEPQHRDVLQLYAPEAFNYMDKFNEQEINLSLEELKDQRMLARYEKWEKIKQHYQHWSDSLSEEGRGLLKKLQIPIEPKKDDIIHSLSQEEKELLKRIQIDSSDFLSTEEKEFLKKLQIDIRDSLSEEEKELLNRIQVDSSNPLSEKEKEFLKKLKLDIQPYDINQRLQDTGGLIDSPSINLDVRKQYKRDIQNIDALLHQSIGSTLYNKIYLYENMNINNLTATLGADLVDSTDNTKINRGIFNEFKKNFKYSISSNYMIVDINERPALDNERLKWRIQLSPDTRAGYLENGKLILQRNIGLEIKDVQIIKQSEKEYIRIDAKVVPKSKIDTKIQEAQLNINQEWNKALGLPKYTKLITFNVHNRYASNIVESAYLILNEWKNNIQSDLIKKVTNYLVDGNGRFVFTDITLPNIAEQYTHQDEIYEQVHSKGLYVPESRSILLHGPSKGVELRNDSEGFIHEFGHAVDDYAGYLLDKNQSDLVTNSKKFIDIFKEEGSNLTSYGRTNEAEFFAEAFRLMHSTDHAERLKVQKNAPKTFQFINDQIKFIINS
BoNT A protease: BoNT/A light chain protease inhibitors, primary screen, biochemical, flow cytometry, MLPCN library. multiplex microsphere protease substrate cleavage. 360,000 compounds, 0.17% hits. inhibition, % at 10 µM. AID 588499, 2011; note: plate controls were buffer without enzyme for full effect and enzyme alone for no effect
BoNT-F LC inh: BoNT/F light chain protease inhibitors, primary screen, biochemical, flow cytometry, MLPCN library; Botulinum neurotoxin type F light chain protease (Clostridium botulinum); Multiplex microsphere protease cleavage assay; inhibition, % at 10 µM; 360,000 compounds, 0.22% hits; AID 588497, 2011; in the data active = inhibition above about 35%, passing the limit was not always enough; inconclusive = no clear call, values can overlap the other calls; note: plate controls were buffer without enzyme for full effect and enzyme alone for no effect
Autofluor counter: compound fluorescence in toxin protease inhibitor counterscreen; compound autofluorescence counterscreen, microsphere flow cytometry; stronger effect = higher value; fluorescence intensity (concentration not given with the values); 360,000 compounds, 3.1% hits; AID 624483; in the data active = fluorescence intensity above about 16000; inconclusive = no clear call, values can overlap the other calls
SSB-PriA inh: inhibitors of Klebsiella pneumoniae PriA binding to SSB C-terminal tail, primary screen, biochemical, AlphaScreen. PriA–SSB C-terminal tail interaction (Klebsiella pneumoniae). AlphaScreen SSBct-PriA binding, biotinylated peptide. inhibition, % at 33 µM. 430,000 compounds, 0.6% hits. AID 1272365, 2023; in the data active = inhibition mostly above about 37%, no sharp cut-off; inactive = mostly below about 20%;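 note: plate controls were negative control peptide for no effect and reference peptide for full effect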
* = called active by the depositor; ? = inconclusive; . = not tested or not shown. Only some compounds are listed: those with a hit (about 3.1% of all), similar ones and a draw of the others. Cut-off read from the data, not from the text of the source, unless noted: active = inhibition above about 30%; inconclusive = no clear call, values can overlap the other calls; inactive = below that.

SMILES | Anthrax LF inh2 | BoNT A protease | BoNT-F LC inh | Autofluor counter | SSB-PriA inh
CCCNCCC(c1ccco1)c1ccccc1OC (stereo not given) | -8 | -2 | -6 | 16663* | 10
CCOc1c(OC)ccc2c3c(c(=O)oc12)CCCC3 | -3 | 1 | 3 | 22747* | -2
COc1ncccc1C(=O)NCCCc1cnc2cc(C)nn2c1 | . | . | . | . | -1
O=CNCCCc1nc2ccccc2n1Cc1cccc2ccccc12 | -16 | ? | 2 | 20866* | -1
CCCOc1ccc(C(=O)NC(C)C(=O)O)cc1 (stereo not given) | -1 | -3 | -4 | 21313* | -7
O=C(OCc1ccccc1Cl)c1ccccc1C(=O)c1ccccc1 | -4 | 1 | 0 | 22408* | -88
O=C1CN(C(=O)COC(=O)Cc2ccccc2)c2ccccc2N1 | 1 | 0 | 0 | 4236 | 2
NC(=O)c1cn(C2CCCCC2)c2ccccc2c1=O | 14 | -2 | 41* | 3613 | -4
Cc1cc(C(=O)Nc2ccc(S(C)(=O)=O)cc2)nn1C | . | . | . | . | -6
c1ccc(-n2cnc3cc(NCc4cccs4)ccc32)cc1 | -3 | ? | -7 | 23254* | 32
Cc1cc2ccccc2n2c(SCC(=O)Nc3ccc4c(c3)OCCO4)nnc12 | . | . | . | . | -5
Cc1ccc(C=Nn2c(-c3ccccn3)n[nH]c2=S)o1 | . | . | . | . | 72*
S=C1SCN(CCc2ccccc2)CN1Cc1ccccc1 | . | . | . | . | -19
CC(C)C(=O)N1CCN(c2nc3ccc([N+](=O)[O-])cc3s2)CC1 | . | . | . | . | 3
COc1cc(Br)cc2cc(C(=O)NCC3CCCO3)c(=O)oc12 (stereo not given) | -1 | ? | -3 | 22610* | 11
COc1c(C)cnc2c1c(=O)n(CC(N)=O)c(=O)n2C | . | . | . | . | 0
COc1ccccc1NC(=O)CN1C(=O)C(C)Oc2ccccc21 (stereo not given) | 2 | 0 | 1 | 22685* | 0
O=C(NCCn1ccc(-c2cccs2)n1)c1ccc2nsnc2c1 | . | . | . | . | -11
Cn1c(SCC(=O)Nc2ccc(F)cc2F)nc2cc(-c3ccccc3)sc2c1=O | . | . | . | . | -13
CCC(C(=O)N1CCC(c2nnc(C(C)C)o2)CC1)c1ccccc1 (stereo not given) | . | . | . | . | -1
CCc1c2c(nc3sc(C(=O)NCc4ccc5c(c4)OCO5)c(N)c13)CC(C)(C)CC2=O | . | . | . | . | -5
O=C1NCCN1C(=O)N(CCc1cccs1)Cc1ccco1 | . | . | . | . | -1
c1ccc(Nc2ccnc(Nc3ccccc3)n2)cc1 | -4 | 1 | -8 | 4582 | -2
Fc1cccc(CN2CCN(c3ncccn3)CC2)c1 | 3 | 5 | 7 | 19248* | -7
COc1ccc(-n2c(C)nc3ccc(NC(=O)c4cccc(Cl)c4)cc3c2=O)cc1 | . | . | . | . | 4
SMILES | Anthrax LF inh2 | BoNT A protease | BoNT-F LC inh | Autofluor counter | SSB-PriA inh
O=C(CSc1nnnn1-c1ccc(Cl)cc1)N1CCc2ccccc2C1 | 2 | 1 | 3 | 21981* | -6
CC(C)(C)C(=O)NC(=C(Cl)Cl)P(=O)(O)O | -3 | -3 | -5 | 24171* | 1
O=C(c1ccc(C(F)(F)F)cc1)N1CCC(CSC2=NCCS2)CC1 | . | . | . | . | -13
Cn1nc(CN(C(=O)Cc2cccs2)C2CCCC2)c2c1CCC2 | . | . | . | . | -32
O=C(NC[C@H]1CCCN1c1nc2ccccc2o1)c1ccc(-n2cccc2)cc1 | . | . | . | . | 29*
CCOC(=O)NC(Nc1sc2c(c1C(N)=O)CCCC2)(C(=O)OCC)C(F)(F)F (stereo not given) | 2 | ? | 8 | 20183* | -2
CCOC(=O)NC(=O)C(C=Nc1sccc1C(=O)OC)=C(C)O | . | . | . | . | 2
O=C(c1ccc(NS(=O)(=O)c2cccc([N+](=O)[O-])c2)cc1)N1CCN(C(=O)c2ccco2)CC1 | 13 | 1 | 4 | 3504 | -6
COc1ccccc1-c1ccc(=O)n(CC(=O)N2CCN(c3ccc(-c4ccccn4)nn3)CC2)n1 | . | . | . | . | 104*
Cc1ccc(N(CN2CCCC2=O)C(=O)c2ccc(OC(C)C)cc2)cc1 | -2 | ? | 1 | 19242* | -19
Cc1ccc(NC(=O)C(=O)NCCC(O)c2ccco2)cc1N1CCCC1=O (stereo not given) | . | . | . | . | 6
COc1cccc(NC(=O)NCCCSC2CCCCC2)c1 | -3 | -2 | -4 | 21430* | -9
CCN(CC)C(=O)CSc1nnc2sc3ccccc3n12 | -7 | -1 | 0 | 19933* | -13
COc1ccc(NC(=O)c2ccc(-n3cncn3)nn2)cc1Cl | . | . | . | . | -9
O=C(NCCc1ccccc1)c1cc2ncc(Br)cn2n1 | 2 | 1 | 0 | 2715 | -4
Cc1ccc(/C=C2/CCc3c([nH]c4ccccc34)C2=O)cc1 | 1 | 0 | 3 | 23420* | -9
COc1cccc(-c2cc(C(=O)NCC3CCCO3)c3c(C)nn(C4CCS(=O)(=O)C4)c3n2)c1 (stereo not given) | . | . | . | . | -2
O=C(NCCOc1ccc(-c2ccccn2)nn1)[C@H]1CC(=O)N(c2cccc(Br)c2)C1 | . | . | . | . | 100*
Cc1cc(NC(=O)CSc2nnc(-c3ccncc3)n2Cc2ccccc2)n(-c2ccccc2)n1 | -5 | ? | ? | 3521 | -2
CCC1CCc2c(c3ccccc3[nH]c2=O)O1 (stereo not given) | -2 | 0 | -3 | 2858 | 87*
O=C(NCc1ccco1)c1ccc2c(c1)N(Cc1ccccc1)C(=O)CS2 | -2 | -6 | -9 | 25027* | 10
O=S(=O)(c1ccc(Cl)cc1)N1CCN=C1SCc1cccnc1 | 1 | 0 | -2 | 2231 | -12
CCN(CC)CC(=O)Nc1ccc(Br)cc1C(=O)c1ccccc1 | . | . | . | . | -14
c1ccc(-c2nc(NCc3ccco3)c3oc4ccccc4c3n2)cc1 | -4 | ? | 2 | 22249* | -13
CCc1cc(OCCCSc2nc(C)cc(=O)[nH]2)ccc1Cl | 0 | ? | -3 | 24555* | -22
SMILES | Anthrax LF inh2 | BoNT A protease | BoNT-F LC inh | Autofluor counter | SSB-PriA inh
O=C(CN1CSCC1=O)Nc1nc(-c2ccccn2)cs1 | . | . | . | . | 56
Cc1cc(C)c2nc(N(CCCN3CCOCC3)C(=O)c3ccn(C)n3)sc2c1 | . | . | . | . | 13
COc1cc(C(=O)OCC(=O)NC2CCCC2)cc(NC(=O)c2ccco2)c1OC | -6 | -1 | -6 | 20665* | -6
COc1cc(C(=O)Oc2c(CN3CCOCC3)cc(Cl)c3cccnc23)cc(OC)c1OC | -10 | -1 | -10 | 4250 | 87*
CCCCCCC(=O)N(O)C1CC(=O)N(c2ccc(C)cc2)C1=O (stereo not given) | -53 | 30* | 0 | 2106 | -6
Cc1cc(C)c(C)c(N=Nc2nc3ccccc3n2C)c1C | -2 | 0 | -5 | 1879 | 68*
CC(=O)Nc1ccc(Oc2cnccn2)cc1 | -1 | 1 | 3 | 1980 | -11
OC(COc1ccc2c(c1)OCO2)CN1CCN(c2cccc(Cl)c2)CC1 (stereo not given) | . | . | . | . | 13
Cc1cc(NC(=O)COc2ccccc2F)n(-c2nc3c(cnn3-c3cccc(C)c3C)c(=O)[nH]2)n1 | . | . | . | . | 43*
COc1ccccc1-c1ccc(SCc2cccc(F)c2)nn1 | -9 | 0 | -4 | 4559 | -5
O=C(NCc1ccccn1)C(=O)NN=Cc1ccccc1O | . | . | . | . | 16
Cn1cccc1CN(Cc1cccs1)C(=O)COc1cccc2c1OC(C)(C)C2 | . | . | . | . | -4
CCOC(=O)N1CCC(Oc2ncccc2Cl)CC1 | . | . | . | . | -7
